# Values joined by “and” are separate entries in the source; they are usually repeats but may differ in a detail not shown here. Equal values may be shown once. A number with no mark means an inactive call. Inconclusive results are not listed. Entries that show only a call come without a potency. Some compounds were tested as several samples or in several runs, with calls that do not always agree. Active and inactive are the calls of the source. Unless noted, calls follow the shape of the dose curve; as a rule, active = well fitted curve in the direction sought with a large enough effect; inconclusive = small, poorly fitted or top-dose-only effect, or another doubt; inactive = no such curve, though single readings can be large; an effect the other way counts as inactive or inconclusive.
# Key:
# PA-1 = experiment: Primary qHTS to identify gynecologic anti-cancer compounds using libraries of approved drugs and bioactive compounds (AID 1345084); settings: Gynecologic cancer cell panel viability, ATPlite luminescence, 48 h; series mostly up to 57.5 µM; also: nearly all actives have a fitted effect of over 55% in size
# Method in brief: (§1)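 Measured: luminescence after ATPlite addition (15 min, RT). Exposure: 48 h, 37 C, 5% CO2.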
# SKOV3 = experiment: as above; settings: Gynecologic cancer cell panel viability, ATPlite luminescence, 48 h; series mostly up to 57.5 µM
# Method in brief: as §1
# Tov-21-G = experiment: as above; settings: Gynecologic cancer cell panel viability, ATPlite luminescence, 48 h; series mostly up to 57.5 µM
# Method in brief: as §1
# Tov112D = experiment: as above; settings: Gynecologic cancer cell panel viability, ATPlite luminescence, 48 h; series mostly up to 57.5 µM
# Method in brief: as §1
# [1] = Drug repurposing screens with cells derived from glioblastoma tumor samples (AID 1345199); settings: GBM patient neurospheres viability, ATP luminescence, 48 h; also: nearly all actives have a fitted effect of over 40% in size; also: potency is read from the fitted curve at half-maximal effect
# Method in brief: (§2)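 Four patient lines of CD133+ GBM neurospheres were screened at several concentrations; hits were retested in those lines plus three slower-growing GBM lines, using 48-hour treatment and ATP-based viability.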
# astro = experiment: as above; settings: viability, ATP luminescence, 48 h; series mostly up to 45.9 µM
# Method in brief: as §2
# [2] = target: Nuclear receptor subfamily 1 group I member 2 (Rattus norvegicus) (UniProt Q9R1A7); experiment: qHTS assay for small molecule activators of the rat pregnane X receptor (rPXR) signaling pathway (AID 651751; call rule not given here); settings: rPXR reporter cells, luciferase (One-Glo), 24 h
# Chain of Nuclear receptor subfamily 1 group I member 2 (Rattus norvegicus) (Q9R1A7 whole entry, looked up): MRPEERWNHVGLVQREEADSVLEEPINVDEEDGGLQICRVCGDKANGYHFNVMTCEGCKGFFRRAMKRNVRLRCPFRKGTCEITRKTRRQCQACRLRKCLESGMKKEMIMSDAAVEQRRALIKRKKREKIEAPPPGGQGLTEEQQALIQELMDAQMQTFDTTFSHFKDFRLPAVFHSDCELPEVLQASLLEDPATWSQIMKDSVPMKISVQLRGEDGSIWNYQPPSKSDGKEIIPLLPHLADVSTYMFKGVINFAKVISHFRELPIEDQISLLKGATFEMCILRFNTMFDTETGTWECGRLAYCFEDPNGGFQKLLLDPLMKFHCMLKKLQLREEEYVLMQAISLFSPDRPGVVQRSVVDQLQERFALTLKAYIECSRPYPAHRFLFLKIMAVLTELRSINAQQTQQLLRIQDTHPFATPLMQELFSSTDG
# [3] = qHTS assay for small molecule activators of the human pregnane X receptor (PXR) signaling pathway (AID 720659; call rule not given here)
# [4] = at 45.9 µM (top of the series), tumour line B
# [5] = at 45.9 µM (top of the series), tumour line D
# [6] = at 46 µM (top of the series), tumour line A
# [7] = at 46.1 µM (top of the series), tumour line C
# [8] = at 20 µM (top of the series), tumour line C
# [9] = at 21.2 µM (top of the series), tumour line B
# [10] = at 21.2 µM (top of the series), tumour line D
# [11] = at 21.3 µM (top of the series), tumour line A
smiles,measurement,setting,value
Nc1ccc(/C=C/c2ccc(N)cc2S(=O)(=O)O)c(S(=O)(=O)O)c1,"activity change, negative = cytotoxicity",PA-1,4.94% [at 0.462 µM]
same,"activity change, negative = cytotoxicity",SKOV3,-10.7% [at 0.462 µM]
same,"activity change, negative = cytotoxicity",Tov-21-G,0.128% [at 0.462 µM]
same,"activity change, negative = cytotoxicity",Tov112D,3.4% [at 0.462 µM]
same,"activity, negative = cell killing",[1]; [4],-7.96%
same,"activity, negative = cell killing",[1]; [5],-14.3%
same,"activity, negative = cell killing",[1]; [6],-15.5%
same,"activity, negative = cell killing",[1]; [7],-2.52%
same,Potency,astro,inactive
COc1cc(OC)cc(OC)c1,Potency,PA-1,inactive
same,Potency,SKOV3,inactive
same,Potency,Tov-21-G,inactive
same,Potency,Tov112D,inactive
same,"activity, negative = cell killing",[1]; [4],-3.53%
same,"activity, negative = cell killing",[1]; [5],7.76%
same,"activity, negative = cell killing",[1]; [6],-12.5%
same,"activity, negative = cell killing",[1]; [7],-1.01%
same,Potency,astro,inactive
CC(=O)OCC(=O)[C@@]1(O)[C@H](C)C[C@H]2[C@@H]3CCC4=CC(=O)C=C[C@]4(C)[C@@]3(F)[C@@H](O)C[C@@]21C,Potency,PA-1,inactive
same,Potency,SKOV3,inactive
same,Potency,Tov-21-G,inactive
same,Potency,Tov112D,inactive
same,"activity, negative = cell killing",[1]; [8],-1.02%
same,"activity, negative = cell killing",[1]; [9],-13.3%
same,"activity, negative = cell killing",[1]; [10],-10.9%
same,"activity, negative = cell killing",[1]; [4],1.42%
same,"activity, negative = cell killing",[1]; [5],-14.4%
same,"activity, negative = cell killing",[1]; [7],-7.18%
same,Potency,astro,inactive
Oc1cc(O)c2c(c1)O[C@H](c1ccc(O)c(O)c1)[C@H](O)C2,Potency,PA-1,inactive
same,Potency,SKOV3,inactive
same,Potency,Tov-21-G,inactive
same,Potency,Tov112D,inactive
same,"activity, negative = cell killing",[1]; [4],-5.02%
same,"activity, negative = cell killing",[1]; [5],-9.16%
same,"activity, negative = cell killing",[1]; [6],-28.5%
same,"activity, negative = cell killing",[1]; [7],-2.43%
same,Potency,astro,inactive
Cc1c(C(N)=O)cc([N+](=O)[O-])cc1[N+](=O)[O-],Potency,PA-1,inactive
same,Potency,SKOV3,inactive
same,Potency,Tov-21-G,inactive
same,Potency,Tov112D,inactive
same,"activity, negative = cell killing",[1]; [4],-3.44%
same,"activity, negative = cell killing",[1]; [5],-20.3%
same,"activity, negative = cell killing",[1]; [6],-15.4%
same,"activity, negative = cell killing",[1]; [7],1.23%
same,Potency,astro,inactive
NC(CO)(CO)CO,Potency,PA-1,inactive
same,Potency,SKOV3,inactive
same,Potency,Tov-21-G,inactive
same,Potency,Tov112D,inactive
same,"activity, negative = cell killing",[1]; [4],-1.58%
same,"activity, negative = cell killing",[1]; [5],6.44%
same,"activity, negative = cell killing",[1]; [6],-13.6%
same,"activity, negative = cell killing",[1]; [7],0.171%
same,Potency,astro,inactive
CNC(=O)CN(CCN(CCN(CC(=O)[O-])CC(=O)NC)CC(=O)[O-])CC(=O)[O-].O.[Gd+3],Potency,PA-1,inactive
same,Potency,SKOV3,inactive
same,Potency,Tov-21-G,inactive
same,Potency,Tov112D,inactive
same,"activity, negative = cell killing",[1]; [4],8.28% and -4.12%
same,"activity, negative = cell killing",[1]; [5],7.83% and 10.5%
same,"activity, negative = cell killing",[1]; [6],-5.02%
same,"activity, negative = cell killing",[1]; [7],-11.8% and -0.805%
same,Potency,[1]; tumour line A,35.5 µM (active)
same,Potency,astro,inactive
COc1cccc(OC)c1C(=O)N[C@@H]1C(=O)N2[C@@H]1SC(C)(C)[C@@H]2C(=O)O,Potency,PA-1,inactive
same,Potency,SKOV3,inactive
same,Potency,Tov-21-G,inactive
same,Potency,Tov112D,inactive
same,"activity, negative = cell killing",[1]; [4],-0.637%
same,"activity, negative = cell killing",[1]; [5],-7.13%
same,"activity, negative = cell killing",[1]; [6],-15.4%
same,"activity, negative = cell killing",[1]; [7],14.7%
same,Potency,astro,inactive
O=c1ccc2ccccc2o1,Potency,PA-1,inactive
same,Potency,SKOV3,inactive
same,Potency,Tov-21-G,inactive
same,Potency,Tov112D,inactive
same,"activity, negative = cell killing",[1]; [4],-10.7%
same,"activity, negative = cell killing",[1]; [5],-11.2%
same,"activity, negative = cell killing",[1]; [6],-35.1%
same,"activity, negative = cell killing",[1]; [7],13.9%
same,Potency,astro,inactive
NCCCC[C@H](N[C@@H](CCc1ccccc1)C(=O)O)C(=O)N1CCC[C@H]1C(=O)O,Potency,PA-1,inactive
same,Potency,SKOV3,inactive
same,Potency,Tov-21-G,inactive
same,Potency,Tov112D,inactive
same,"activity, negative = cell killing",[1]; [8],16.9%
same,"activity, negative = cell killing",[1]; [9],-0.103%
same,"activity, negative = cell killing",[1]; [10],-3.03%
same,"activity, negative = cell killing",[1]; [11],10.9%
same,Potency,astro,inactive
O=C(O)CNC(=O)c1ccccc1,Potency,PA-1,inactive
same,Potency,SKOV3,inactive
same,Potency,Tov-21-G,inactive
same,Potency,Tov112D,inactive
same,"activity, negative = cell killing",[1]; [4],-9.91%
same,"activity, negative = cell killing",[1]; [5],-0.469%
same,"activity, negative = cell killing",[1]; [6],3.77%
same,"activity, negative = cell killing",[1]; [7],-1.09%
same,Potency,astro,inactive
CC(C)(Oc1ccc(Cl)cc1)C(=O)O,Potency,PA-1,inactive
same,Potency,SKOV3,inactive
same,Potency,Tov-21-G,inactive
same,Potency,Tov112D,inactive
same,"activity, negative = cell killing",[1]; [4],-11.3%
same,"activity, negative = cell killing",[1]; [5],2.87%
same,"activity, negative = cell killing",[1]; [6],-14.8%
same,"activity, negative = cell killing",[1]; [7],-3.07%
same,Potency,astro,inactive
same,max response,[2],-4.53%
same,outcome,[3],inactive
NC(=O)c1cc[n+](CC2=C(C(=O)[O-])N3C(=O)[C@@H](NC(=O)Cc4cccs4)[C@H]3SC2)cc1,Potency,PA-1,inactive
same,Potency,SKOV3,inactive
same,Potency,Tov-21-G,inactive
same,Potency,Tov112D,inactive
same,"activity, negative = cell killing",[1]; [8],-2.18%
same,"activity, negative = cell killing",[1]; [9],-10.7%
same,"activity, negative = cell killing",[1]; [10],-13.1%
same,"activity, negative = cell killing",[1]; [11],-27.6%
same,Potency,astro,inactive
CC(O)(P(=O)(O)O)P(=O)(O)O,Potency,PA-1,inactive
same,Potency,SKOV3,inactive
same,Potency,Tov-21-G,inactive
same,Potency,Tov112D,inactive
same,"activity, negative = cell killing",[1]; [4],-12.4%
same,"activity, negative = cell killing",[1]; [5],0.0097%
same,"activity, negative = cell killing",[1]; [6],-26.7%
same,"activity, negative = cell killing",[1]; [7],-3.69%
same,Potency,astro,inactive
same,max response,[2],-3.46%
same,outcome,[3],inactive
CC[C@@H](CO)NCCN[C@@H](CC)CO,Potency,PA-1,inactive
same,Potency,SKOV3,inactive
same,Potency,Tov-21-G,inactive
same,Potency,Tov112D,inactive
same,"activity, negative = cell killing",[1]; [8],12.9%
same,"activity, negative = cell killing",[1]; [9],2%
same,"activity, negative = cell killing",[1]; [10],-7.59%
same,"activity, negative = cell killing",[1]; [11],-22%
same,Potency,astro,inactive
CCOC(=O)n1ccn(C)c1=S,Potency,PA-1,inactive
same,Potency,SKOV3,inactive
same,Potency,Tov-21-G,inactive
same,Potency,Tov112D,inactive
same,"activity, negative = cell killing",[1]; [8],6.23%
same,"activity, negative = cell killing",[1]; [9],-8.85%
same,"activity, negative = cell killing",[1]; [10],1.59%
same,"activity, negative = cell killing",[1]; [11],-18.4%
same,Potency,astro,inactive
